TTR transcr act = activators of transthyretin transcription; 92,000 compounds, 1.3% hits; SH-SY5Y TTR promoter Gaussia luciferase, luminescence; 100% = recombinant luciferase protein wells; activation, % at 16.7 µM;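 active means activation above the mean of all tested compounds plus 3 SD, cut at about 9.5% in these data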;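 further: cells exposed to compounds for one day before reading; 0% = median of all test compound wells on the plate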
HuH7 TTR inh = counter-screen for TTR activators: TTR transcription inhibitors in HuH7 cells; shares compounds with TTR transcr act; HuH7 TTR promoter-Gaussia luciferase reporter, luminescence; inhibition, % at 16.7 µM; 1,100 compounds, 4% hits;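 active means average inhibition above the solvent-only control wells' mean plus 3 SD, cut at about 15% in these data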;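 further: 0% = cells with DMSO only and 100% = cells with inhibitor control FD; inhibitors lower well luminescence so higher value means more inhibition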
TTR act confirm = human TTR transcription activation, confirmation; 1,100 tested, under 10 active; shares compounds with TTR transcr act; activation, % at 16.7 µM; SHSY5Y TTR promoter Gaussia luciferase, luminescence; 100% = purified Lucia enzyme wells, no cells; AID 1117280;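 active means mean activation above a set limit taken from the earlier primary screen, cut at about 11% in these data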;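 further: 0% = DMSO-treated cells and 100% = recombinant Lucia luciferase without cells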
The depositor's hits bear a star. The full list was thinned out, with hits kept by preference.

SMILES	TTR transcr act	others
CC(=O)NC1(NC(C)=O)CCN(C)C(c2ccccc2)C1C (centres undefined)	15*	HuH7 TTR inh=-6;TTR act confirm=-1
CC[C@H]1/C(=C/c2ccccc2)N2C(=O)C[C@H](c3ccccc3)N=C2N1C	3
O=C(NCCc1ccccc1)OCc1cn(Cc2ccc(F)cc2)nn1	-1
C[C@@H]1CN([C@@H](C)CO)C(=O)CCCn2nncc2CO[C@@H]1CN(C)C(=O)c1ccc(N2CCN(C)CC2)cc1	-1
Cc1cccc(N2CCN(C(=S)NC3CCCCC3)CC2)c1C	12*	HuH7 TTR inh=12;TTR act confirm=1
O=C(Nc1ncccc1Cl)c1cccc(F)c1	12*	HuH7 TTR inh=-17;TTR act confirm=0
COc1cccc(Cn2cc(COC(=O)N3CCOCC3)nn2)c1	0
CCN1CCN(C(C(=O)NC2CCCCC2)c2ccnc3ccccc23)CC1 (centres undefined)	-1
CC1=C(C(=O)N(C(C)C)C(C)C)CC(CC(=O)NCc2cccs2)C(=O)N1Cc1ccc(F)cc1 (centres undefined)	1
CCCCOc1ccc(C(=O)n2ccc3ccc(-c4ccc5ccn(Cc6ccc(OC)cc6)c5c4)cc32)cc1	-1
Cc1cc(-c2cc(-c3ccc(Cl)cc3)on2)nc(NC2CCCC2)n1	9.8*	HuH7 TTR inh=-3;TTR act confirm=1
COC(=O)c1cc(COC(=O)CNC(=O)c2cccc(C)c2)oc1C	-1
Cc1ccc(NC(=O)N(Cc2cccs2)Cc2cc3cc4c(cc3[nH]c2=O)OCO4)cc1	-2
CCC[C@H]1[C@@H](NCc2cccs2)CC[C@@]23CCCN2C(=O)CCC[C@@H]13	2
O=C(Cc1ccc(-c2ccccc2)cc1)NCc1ccccc1	-2
Cc1ccc(NCN2C(=O)C3CC=C(Cl)CC3C2=O)cc1 (centres undefined)	0
CCCC(C)C(=O)NC1CCCCN(Cc2ccccc2C)C1=O (centres undefined)	2
COc1ccc(CN2C(=O)c3cccnc3C2=O)cc1S(=O)(=O)NCc1ccc(C)cc1	-2
COc1ccc(NC(=O)CCc2c(C)nn(-c3ccc(N4CCOCC4)nn3)c2C)cc1	12*	HuH7 TTR inh=-6;TTR act confirm=1
O=C1CCC[C@H]2C[C@H](NCc3ccccc3F)CC[C@]23CCCN13	0
Cc1cc(C)cc(NC(=S)N2CCN(c3ccc(F)cc3)CC2)c1	1
C[C@H](CO)N1C[C@H](C)[C@@H](CN(C)C(=O)c2ccccn2)Oc2cc(Br)ccc2S1(=O)=O	1
C/C=C\C(=O)Nc1cccc(C2=NOC3(C2)C[C@@H](C(N)=O)N(C(=O)C2(C)CC2)C3)c1 (some centres undefined)	2
COc1ccc(Cn2cc(COC(=O)NCCc3c[nH]c4ccccc34)nn2)cc1	2
O=C(Cc1ccccc1)NN1C(=O)C2C3C=CC(C4CC34)C2C1=O (centres undefined)	10*	HuH7 TTR inh=-13;TTR act confirm=-1
SMILES	TTR transcr act	others
COC(=O)c1ccc(Cn2ccc3ccc(-c4ccc5ccn(C(=O)c6ccc(C)cc6)c5c4)cc32)cc1	-1
O=C(NCCc1c[nH]c2ccccc12)OCc1cn(-c2ccccc2Cl)nn1	1
C[C@@H]1CCN(C2CC2)S(=O)(=O)c2ccc(N3CC[C@H](O)C3)cc2O1	0
CC1CC(=O)Nc2ccccc2N1C(=O)CSc1nnnn1C (centres undefined)	14*	HuH7 TTR inh=-6;TTR act confirm=0
COc1ccc(Cn2ccc3ccc(-c4ccc5ccn(C(=O)c6cccc(OC)c6)c5c4)cc32)cc1	-1
O=C(CSc1n[nH]c(-c2ccncc2)n1)Nc1ccccc1C(F)(F)F	2
Cc1ccccc1CN1CCCCC(NC(=O)c2ccc(F)c(F)c2)C1=O (centres undefined)	0
CC(C)(C)c1ccc(-c2csc(N3CCC(C(N)=O)CC3)n2)cc1	2
Cc1ccc(Cl)c(NC(=O)CSc2cccc[n+]2[O-])c1Cl	14*	HuH7 TTR inh=-9;TTR act confirm=0
Cc1ccc(NC(=O)CCc2c(C)nn(-c3ccc(N4CCOCC4)nn3)c2C)cc1	1
O=C(Nc1cccc(F)c1)O[C@@H]1CC[C@@]23CCCN2C(=O)CCC[C@H]3C1	1
O=C(COc1ccccc1)N=C1SC2CS(=O)(=O)CC2N1c1ccccc1 (centres undefined)	-1
CS(=O)(=O)c1ccc(C(=O)N(CCc2ccccc2)Cc2ccccc2)cc1	9.7*	HuH7 TTR inh=-8;TTR act confirm=1
O=[n+]1c2c(n([O-])c3c1CCCC3)CCCC2	0
COc1cccc(N(C)C(=O)[C@@H](C)[C@@H](O)c2ccc(Cl)cc2)c1	2
Oc1ccc(Cl)cc1CNCc1ccc(F)c(F)c1	2
COc1cccc(NC(=O)NC2CCCCN(Cc3ccccc3C)C2=O)c1 (centres undefined)	-3
Cc1cc(Cl)cc(C)c1OCCNCc1ccccc1	-2
COc1ccc(NC(=O)C2(C)CCN2C(=O)C(C)C)cc1F (centres undefined)	0
CCCCCCCCN1C(=O)[C@@H](CC(=O)NCC2CCCCC2)C[C@@]2(C(=O)OC)C1=C[C@H](C(C)C)O[C@@H]2C1CC1	1
COc1ccc(-n2c(=S)[nH]c(=O)c3cccnc32)cc1	0
O=S(=O)(NCc1cccs1)NCc1ccccc1F	4
COC(=O)[C@]12C[C@H](CC(=O)N3CCCC3)C(=O)N(CCc3ccc(OC)c(OC)c3)C1=C[C@H](COCc1ccccc1)O[C@@H]2C	-1
CC(C)CN1C(=O)C[C@]2(C(=O)N(C)c3ccc(NC(=O)C(F)(F)F)cc32)C1c1ccccc1 (some centres undefined)	-1
CCC(c1nc2ccccc2[nH]1)N(C(=O)Cc1cc(OC)cc(OC)c1)c1ccc(N2CCOCC2)cc1 (centres undefined)	2
SMILES	TTR transcr act	others
Cc1nc(NS(=O)(=O)c2ccccc2)sc1C(=O)N/N=C/c1ccccc1	0
Cc1ccc(C(=O)O)cc1-c1ccc(/C=C2/NC(=O)N(c3ccccc3)C2=O)o1	-1
CC(C)=CCC/C(C)=C/C[C@]12C[C@H](C(=O)O)N(C(=O)OC(C)(C)C)[C@@H]1N(C(=O)OC(C)(C)C)c1ccccc12	-2
COc1ccc(CCNc2c3ccccc3nc3ccccc23)cc1OC	11*	HuH7 TTR inh=-17;TTR act confirm=14*
O=c1c2ccccc2on1-c1ccccc1	-1
O=C(COC(=O)c1ccc2ccccc2c1O)Nc1ccccc1	0
Cc1cc(=O)n(C(C)Cc2ccccc2)n1C(C)Cc1ccccc1 (centres undefined)	17*	HuH7 TTR inh=-8;TTR act confirm=0
COc1cc(OC)cc(-c2csc(N3CCC(C(N)=O)CC3)n2)c1	1
CC(C)NC(=O)C1(N2C(=O)c3ccccc3C2=O)CCCC1	-1
Cc1cccc(N(C)c2ncnc3onc(-c4ccc(F)cc4)c23)c1C	13*	HuH7 TTR inh=25*;TTR act confirm=0
COC(=O)c1cnn(-c2ccc(F)cc2F)c1/C=N/NC(=S)Nc1ccccc1	-1
COc1ccc(Oc2c(Cl)cnn(-c3cc(C)cc(C)c3)c2=O)cc1	2

Screens (PubChem BioAssay)
